# Source: the supplement of paper PMC8728848
# The sample as a whole holds a higher share of the strongest signals than the screen did.
# B1: Beta-Defensin 3 (Homo sapiens), P81534 (peptide)
# chain: GIINTLQKYYCRVRGGRCAVLSCLPKEEQIGKCSTRGRKCCRRKK
# What was measured:
# Experiment in all cases: glycan array binding signal (z-score within array); higher = stronger binding
# Conditions in all cases: glycan notation: IUPAC condensed, linker removed
# [1] = molecular target: Neu5Ac(a2-3)Gal(b1-3)GalNAc6S
# Outline: (§1)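 The binding signal is a Z-score computed within each array and averaged over linkers. Arrays of the same protein sequence at different concentrations or buffers were also averaged together. Data originate from 3228 arrays in the Consortium for Functional Glycomics database, kept only where the protein sequence was available.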
# [2] = molecular target: Neu5Ac(a2-3)Gal(b1-3)GlcNAc
# Outline: as §1
# [3] = molecular target: Neu5Ac(a2-3)Gal(b1-3)[Fuc(a1-4)]GlcNAc(b1-3)Gal(b1-3)[Fuc(a1-4)]GlcNAc
# Outline: as §1
# [4] = molecular target: Neu5Ac(a2-3)Gal(b1-4)GlcNAc(b1-2)Man(a1-3)[Neu5Ac(a2-6)Gal(b1-4)GlcNAc(b1-2)Man(a1-6)]Man(b1-4)GlcNAc(b1-4)GlcNAc
# Outline: as §1
# Neu5Ac(a2-6)Gal(b1-4)Glc = molecular target: Neu5Ac(a2-6)Gal(b1-4)Glc
# Outline: as §1
# [5] = molecular target: Neu5Ac(a2-6)Gal(b1-4)GlcNAc(b1-2)Man(a1-3)[GlcNAc(b1-2)Man(b1-4)GlcNAc(b1-2)Man(a1-6)]Man(b1-4)GlcNAc(b1-4)GlcNAc
# Outline: as §1
# [6] = molecular target: Neu5Ac(a2-6)Gal(b1-4)GlcNAc(b1-2)Man(a1-3)[Man(a1-6)]Man(b1-4)GlcNAc(b1-4)GlcNAc
# Outline: as §1
# [7] = molecular target: Neu5Ac(a2-6)Gal(b1-4)GlcNAc(b1-3)Gal(b1-4)GlcNAc
# Outline: as §1
# [8] = molecular target: Neu5Ac(a2-8)Neu5Ac(a2-3)[GalNAc(b1-4)]Gal(b1-4)Glc
# Outline: as §1
# Neu5Gc(a2-3)Gal(b1-4)Glc = molecular target: Neu5Gc(a2-3)Gal(b1-4)Glc
# Outline: as §1
binder,measurement,setting,value
B1,glycan array binding signal (z-score),[1],1.18
same,glycan array binding signal (z-score),[2],-0.304
same,glycan array binding signal (z-score),[3],-0.364
same,glycan array binding signal (z-score),[4],-0.484
same,glycan array binding signal (z-score),Neu5Ac(a2-6)Gal(b1-4)Glc,-0.294
same,glycan array binding signal (z-score),[5],-0.583
same,glycan array binding signal (z-score),[6],-0.313
same,glycan array binding signal (z-score),[7],-0.64
same,glycan array binding signal (z-score),[8],-0.591
same,glycan array binding signal (z-score),Neu5Gc(a2-3)Gal(b1-4)Glc,-0.025
